Screens from PubChem.
Compounds with a hit are over-represented: about 10% of the library has one in this group of screens.
GLS inh: inhibitors of human glutaminase (GLS); Potency, µM (highest dose often 45.5 µM), for inactives: at the highest dose activity change, negative = inhibition, usual class: inhibitors; actives 0.21% (n = 410,000); O94925; GLS enzymatic activity, qHTS titration; note: % is set by controls: 0 for no effect and ±100 for the full control effect
Target sequence (O94925 whole entry, looked up): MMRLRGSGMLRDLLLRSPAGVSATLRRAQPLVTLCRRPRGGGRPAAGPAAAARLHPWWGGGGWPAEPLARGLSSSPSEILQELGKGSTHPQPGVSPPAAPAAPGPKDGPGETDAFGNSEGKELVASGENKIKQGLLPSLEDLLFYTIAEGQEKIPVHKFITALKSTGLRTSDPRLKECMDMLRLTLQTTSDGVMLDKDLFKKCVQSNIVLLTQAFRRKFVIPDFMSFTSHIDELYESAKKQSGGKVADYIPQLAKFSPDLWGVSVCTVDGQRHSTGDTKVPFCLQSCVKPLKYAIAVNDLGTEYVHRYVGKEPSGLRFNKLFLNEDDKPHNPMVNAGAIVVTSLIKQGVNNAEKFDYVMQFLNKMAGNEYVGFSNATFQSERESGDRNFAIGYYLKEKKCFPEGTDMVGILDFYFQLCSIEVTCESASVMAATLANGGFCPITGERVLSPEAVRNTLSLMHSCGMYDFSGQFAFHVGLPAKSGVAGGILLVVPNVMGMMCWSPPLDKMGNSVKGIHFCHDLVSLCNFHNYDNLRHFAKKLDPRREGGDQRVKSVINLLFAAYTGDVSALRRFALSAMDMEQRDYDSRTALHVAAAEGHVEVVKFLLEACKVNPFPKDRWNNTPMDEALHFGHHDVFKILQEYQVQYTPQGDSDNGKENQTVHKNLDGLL
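Compounds were pin-transferred onto hKGA, after which L-glutamine (1 mM solution) and a detection mix of glutamate oxidase, HRP and Amplex Red were added. Initial and 30 min RT fluorescence reads were collected.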
HP1b binding inh: blocks HP1-beta chromodomain binding to methylated histone tails; P83916; AlphaScreen HP1-beta / biotin-H3K9me3 peptide binding; Potency, µM (doses to about 114 µM), for inactives: at the highest dose activity change, negative = inhibition, usual class: inhibitors; actives 0.56% (n = 390,000); AID 540317; note: nearly all actives have a fitted effect of over 70% in size
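Compound inhibition of the preformed complex between 50 nM HP1-beta and 50 nM biotinylated H3K9me3 peptide was read by AlphaScreen. Buffer was PBS pH 7.4 with 0.01% Tween-20. Incubations ran 30 min at room temperature, with 10 ug/mL donor/acceptor beads.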
G9a inh: blocks human histone lysine methyltransferase G9a; Potency, µM (doses to about 102 µM), without a hit: at the top dose activity, negative = inhibition, usual class: inhibitors; Q96KQ7; actives 8.8% (n = 350,000); G9a H3K9 monomethylation, AlphaScreen, 2 h; note: % is set by controls: 0 for no effect and ±100 for the full control effect; nearly all actives have a fitted effect of over 75% in size
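Chemiluminescent proximity detection of H3K9 monomethylation, read after 10 min bead incubation in the dark. Reaction: 20 nM G9a, 500 nM biotin-H3K9 peptide, 20 uM SAM cofactor, 2 h, room temperature, following 15 min enzyme-compound preincubation.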
BAZ2B inh: blocks human BAZ2B; actives 4.4% (n = 360,000); AlphaScreen BAZ2B-H3K14Ac peptide displacement; Q9UIF8; Potency, µM (series often up to 114 µM), for inactives: at the highest dose activity change, negative = inhibition, usual class: inhibitors; AID 504333; note: % is set by controls: 0 for no effect and ±100 for the full control effect; nearly all actives have a fitted effect of over 60% in size
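Complex of BAZ2B and biotin-H3K14Ac (50 nM apiece) forms over 30 min at RT, then faces library compounds up to 110 uM for another 30 min; AlphaScreen beads added, 20 min dark incubation, luminescence read.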
JMJD2A Tudor inh: inhibitors of human JMJD2A Tudor domain; AlphaScreen JMJD2A-Tudor / H3K4me3 peptide binding; actives 4.4% (n = 390,000); Potency, µM (series often up to 114 µM), for inactives: top-dose activity change, negative = inhibition, hits mostly inhibitors; O75164; note: % is set by controls: 0 for no effect and ±100 for the full control effect; nearly all actives have a fitted effect of over 50% in size
* = called active by the depositor; ? = inconclusive; · = not tested or not shown; ! = not active in a repeat; [ ] = another dose, or the depositor's remark. Calls come from the whole dose curve; as a rule, active = well fitted curve in the direction sought with a large enough effect; inconclusive = small, poorly fitted or top-dose-only effect, or another doubt; inactive = no such curve, though single readings can be large; an effect the other way counts as inactive or inconclusive. Potency is the fitted concentration of half-maximal effect.

SMILES | GLS inh | HP1b binding inh | G9a inh | BAZ2B inh | JMJD2A Tudor inh
Cc1cccc(C(=O)NCC(c2cccs2)N2CCOCC2)c1 (stereo unspecified) | -8.5% | 17.9% | 7.94µM* | 9.5% | -3.4%
O=C(NCc1ccco1)c1nnc(Cc2ccc(F)cc2)o1 | 1.3% | 30.0% | 14.9%[59 µM] | -8.0% | -22.0%
Cc1ccc2c(c1)c1c(n2C)-c2[nH]ncc2CC1 | 9.4% | ? | ? | 44.7µM* | ?
O=[N+]([O-])c1cccc2ccc(/C=C/c3ccc(C(F)(F)F)cc3)nc12 | -0.3% | -19.8% | 35.5µM* | -5.9% | ?
Clc1ccc(OCc2cn3cccnc3n2)c2ncccc12 | -2.4% | 24.1% | 6.0%[12.7 µM] | -5.0% | -15.8%
S=c1[nH]nc(C2CCCCC2)n1/N=C/c1c(Cl)cccc1Cl | ? | 16.7% | 3.55µM* | -28.6% | -10.1%
COC(=O)C(=C/C=C/c1cccnc1)C(=O)OC | -7.0% | 7.5% | · | -7.1% | -3.5%
CS(=O)(=O)c1ccc(Sc2nc3ccccc3[nH]2)c([N+](=O)[O-])c1 | 7.3% | -5.6% | ? | ? | 11.2µM*
O=C(CSc1nc2ccccc2c(=O)[nH]1)N1CCOCC1 | -0.2% | 19.3% | -9.7%[59 µM] | 3.0% | -27.1%
O=C(Nc1ccc(Br)cc1)c1ccco1 | 8.8% | 7.9% | 14.0%[12.7 µM] | 6.9% | 0.6%
Cc1ccc2c(c1)N(C(=O)c1ccco1)C(C)(C)c1ssc(=S)c1-2 | -10.7% | ? | 11.2µM* | 10µM* | 14.1µM*
COc1ccc(/C=C2\SC(=S)N(CCCC(=O)Nc3ccccc3C(=O)O)C2=O)cc1OC | 5.6% | -1.4% | 13.5% | -15.8% | ?
CN(CCOCCOc1ccc(Cl)cc1Br)Cc1ccccc1 | -8.0% | 34.4% | 36.6% | 1.6% | 1.3%
CCN(CC)CCNC(=O)c1ccc2c(=O)n(C3CCCC3)c(=S)[nH]c2c1 | -4.4% | 3.9% | 20µM* | ? | -35.6%
Nc1nnc2cc(F)ccc2n1 | -8.8% | · | · | · | ·
Cc1nn(Cc2ccc(Cl)c(Cl)c2)c(C)c1NC(=O)c1cc(-c2ccco2)on1 | 3.2% | 30.5% | 15.8µM* | -24.0% | -15.1%
CC1(C)CC(=O)C=C(NC2CCCCC2)C1 | 5.7% | 26.0% | -9.6%[2.33 µM] | 1.8% | -25.0%
CCCCNC(=O)N1CCN(c2ccccc2OC)CC1 | -4.6% | 33.0% | 8.5% | 0.2% | -4.9%
COc1ccc(CC(=O)NCc2n[nH]c(=S)n2-c2ccc(Br)cc2)cc1 | ? | -6.0% | ? | -21.7% | -18.0%[11.4 µM]
COc1cccc([C@H]2Nc3ccc(S(=O)(=O)Nc4cc(C)ccc4C)cc3[C@H]3C=CC[C@H]32)c1 | ? | 6.8% | 12.6µM* | -32.4% | -33.9%
COc1ccc(N2CCN(C(=O)COC(=O)Cc3cccc(OC)c3)CC2)cc1 | -2.4% | -16.0% | 39.8µM* | -26.6% | -34.9%
O=C(CCCN1C(=O)/C(=C/c2ccccc2)SC1=S)Nc1cccc(O)c1 | -3.0% | -11.8% | ? | ? | ?
COc1cc(C(N)=O)ccc1OCc1ccccc1 | -1.8% | 61.1% | -0.4%[59 µM] | -16.3% | -16.1%
O=C(C[C@H]1C[C@H](C(=O)N2CCCCC2)[C@@]2(CCc3ccccc3)c3[nH]c4cc(-c5ccco5)ccc4c3CCN2C1=O)NCCN1CCOCC1 | -11.7% | 20µM* | · | · | 39.8µM*
Cc1cccc(NNC(=O)c2c(F)cccc2Cl)c1 | 22.5% | 54.3% | 70.8µM* | -9.3% | -3.3%
CCOc1ccc(NC(=O)N2CCN(Cc3ccc4c(c3)OCO4)CC2)cc1 | 21.6% | 37.1% | -3.1% | -12.7% | -8.9%
COC(=O)c1ccccc1NC(=O)CNCCc1ccc(OC)c(OC)c1 | -4.1% | -34.4% | 7.94µM* | 20µM* | 25.1µM*
